The supplement of paper PMC11732987, “Enantioselective OTUD7B fragment discovery through chemoproteomics screening and high-throughput optimisation” (Communications Chemistry, 2025)

Key:
Test in all cases: log2 ratio of Biotin-Ahx-Ub-VS probe labelling (fragment/DMSO); higher = less target engagement (more negative = stronger competition), active = hit call of the paper (q ≤ 0.05, log2 ratio ≤ -1)
Conditions in all cases: compound concentration: 200 uM; treatment time: 3 h
USP34 = USP34 (UniProt Q70CQ2)
In short: (§1)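 Using Biotin-Ahx-Ub-VS at 0.5 µM final for 1 h, DUBs were labelled in HEK293T lysate (495 µg per sample) that had first been treated in triplicate with fragment at 200 µM or vehicle for 3 h. NeutrAvidin enrichment, LysC and trypsin digestion and diaPASEF LC-MS/MS followed. Spectronaut label-free quantities were global-median-normalised. Values are average log2 fragment/vehicle ratios by unpaired t-test, using proteins with ≥2 unique peptides.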

USP36 = target: T1, USP36 (UniProt Q9P275)
T1 sequence (whole entry): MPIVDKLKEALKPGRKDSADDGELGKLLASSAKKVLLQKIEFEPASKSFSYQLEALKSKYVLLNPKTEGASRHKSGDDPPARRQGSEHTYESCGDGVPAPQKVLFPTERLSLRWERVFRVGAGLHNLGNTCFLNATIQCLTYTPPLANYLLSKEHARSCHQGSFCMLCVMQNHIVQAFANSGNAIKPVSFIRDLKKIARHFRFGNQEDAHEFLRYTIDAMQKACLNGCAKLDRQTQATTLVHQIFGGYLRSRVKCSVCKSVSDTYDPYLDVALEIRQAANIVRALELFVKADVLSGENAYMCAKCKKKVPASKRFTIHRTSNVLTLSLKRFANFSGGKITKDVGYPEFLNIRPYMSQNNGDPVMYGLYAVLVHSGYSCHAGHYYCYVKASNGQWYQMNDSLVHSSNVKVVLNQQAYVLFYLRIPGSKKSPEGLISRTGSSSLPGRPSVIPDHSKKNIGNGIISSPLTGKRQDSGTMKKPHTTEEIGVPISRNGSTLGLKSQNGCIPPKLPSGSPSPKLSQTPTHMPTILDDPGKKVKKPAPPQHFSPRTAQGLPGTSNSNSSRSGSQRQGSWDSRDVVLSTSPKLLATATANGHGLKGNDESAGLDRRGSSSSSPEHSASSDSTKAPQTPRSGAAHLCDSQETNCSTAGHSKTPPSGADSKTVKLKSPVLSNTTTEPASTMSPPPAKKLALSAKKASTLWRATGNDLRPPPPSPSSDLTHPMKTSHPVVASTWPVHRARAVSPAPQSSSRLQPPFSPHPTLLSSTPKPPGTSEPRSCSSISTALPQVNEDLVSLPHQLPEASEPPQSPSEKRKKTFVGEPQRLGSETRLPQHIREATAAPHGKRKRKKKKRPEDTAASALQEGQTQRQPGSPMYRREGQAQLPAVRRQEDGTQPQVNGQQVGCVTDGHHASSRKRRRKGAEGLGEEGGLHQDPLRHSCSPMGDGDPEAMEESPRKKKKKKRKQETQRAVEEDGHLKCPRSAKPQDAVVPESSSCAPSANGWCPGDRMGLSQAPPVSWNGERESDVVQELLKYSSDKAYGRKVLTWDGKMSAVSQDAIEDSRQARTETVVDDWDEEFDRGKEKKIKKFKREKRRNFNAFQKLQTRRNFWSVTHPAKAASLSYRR
In short: as §1

USP38 = target: T2, USP38 (UniProt Q8NB14)
T2 sequence (whole entry): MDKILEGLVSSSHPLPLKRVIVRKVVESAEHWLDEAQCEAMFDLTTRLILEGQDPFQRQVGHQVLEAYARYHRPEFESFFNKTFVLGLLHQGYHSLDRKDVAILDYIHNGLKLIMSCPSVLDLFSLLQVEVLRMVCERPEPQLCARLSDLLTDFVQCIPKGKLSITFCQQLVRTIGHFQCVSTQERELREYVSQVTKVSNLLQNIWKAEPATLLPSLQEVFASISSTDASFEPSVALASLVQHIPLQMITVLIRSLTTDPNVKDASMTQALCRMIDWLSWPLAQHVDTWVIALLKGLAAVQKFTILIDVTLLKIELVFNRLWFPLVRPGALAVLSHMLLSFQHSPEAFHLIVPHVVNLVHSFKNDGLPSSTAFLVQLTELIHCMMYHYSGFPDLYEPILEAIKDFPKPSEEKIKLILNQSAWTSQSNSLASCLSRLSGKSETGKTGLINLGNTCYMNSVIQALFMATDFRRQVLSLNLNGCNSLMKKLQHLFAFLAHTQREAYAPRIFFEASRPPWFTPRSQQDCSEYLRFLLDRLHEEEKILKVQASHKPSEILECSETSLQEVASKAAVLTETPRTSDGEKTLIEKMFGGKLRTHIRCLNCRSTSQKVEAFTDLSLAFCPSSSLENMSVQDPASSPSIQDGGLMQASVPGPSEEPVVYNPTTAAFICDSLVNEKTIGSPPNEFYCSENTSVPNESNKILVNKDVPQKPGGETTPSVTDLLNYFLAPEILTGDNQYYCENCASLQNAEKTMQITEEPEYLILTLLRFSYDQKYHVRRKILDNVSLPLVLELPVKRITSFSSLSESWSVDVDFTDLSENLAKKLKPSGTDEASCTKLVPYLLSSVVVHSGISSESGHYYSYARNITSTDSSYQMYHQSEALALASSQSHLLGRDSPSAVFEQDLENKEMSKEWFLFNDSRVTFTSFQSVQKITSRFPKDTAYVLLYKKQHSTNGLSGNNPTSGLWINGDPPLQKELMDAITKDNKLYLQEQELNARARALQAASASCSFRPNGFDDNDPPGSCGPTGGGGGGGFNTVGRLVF
In short: as §1

USP39 = target: T3, USP39 (UniProt Q53GS9)
T3 sequence (whole entry): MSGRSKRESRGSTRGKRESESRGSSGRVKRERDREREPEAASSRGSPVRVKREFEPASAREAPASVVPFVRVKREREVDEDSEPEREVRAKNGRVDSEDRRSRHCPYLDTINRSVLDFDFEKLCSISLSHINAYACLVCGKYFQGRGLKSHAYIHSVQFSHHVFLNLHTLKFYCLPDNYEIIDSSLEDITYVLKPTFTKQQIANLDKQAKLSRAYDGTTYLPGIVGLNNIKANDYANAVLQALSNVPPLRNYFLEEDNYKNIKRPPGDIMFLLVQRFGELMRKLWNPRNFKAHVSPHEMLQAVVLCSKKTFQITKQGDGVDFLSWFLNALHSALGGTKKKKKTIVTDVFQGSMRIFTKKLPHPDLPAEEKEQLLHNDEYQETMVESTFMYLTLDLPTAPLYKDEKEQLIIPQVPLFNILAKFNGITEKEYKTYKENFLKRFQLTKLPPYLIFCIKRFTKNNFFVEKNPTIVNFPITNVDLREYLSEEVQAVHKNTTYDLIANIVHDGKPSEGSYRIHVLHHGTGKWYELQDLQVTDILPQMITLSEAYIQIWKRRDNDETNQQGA
In short: as §1

USP4 = target: T4, USP4 (UniProt Q13107)
T4 sequence (whole entry): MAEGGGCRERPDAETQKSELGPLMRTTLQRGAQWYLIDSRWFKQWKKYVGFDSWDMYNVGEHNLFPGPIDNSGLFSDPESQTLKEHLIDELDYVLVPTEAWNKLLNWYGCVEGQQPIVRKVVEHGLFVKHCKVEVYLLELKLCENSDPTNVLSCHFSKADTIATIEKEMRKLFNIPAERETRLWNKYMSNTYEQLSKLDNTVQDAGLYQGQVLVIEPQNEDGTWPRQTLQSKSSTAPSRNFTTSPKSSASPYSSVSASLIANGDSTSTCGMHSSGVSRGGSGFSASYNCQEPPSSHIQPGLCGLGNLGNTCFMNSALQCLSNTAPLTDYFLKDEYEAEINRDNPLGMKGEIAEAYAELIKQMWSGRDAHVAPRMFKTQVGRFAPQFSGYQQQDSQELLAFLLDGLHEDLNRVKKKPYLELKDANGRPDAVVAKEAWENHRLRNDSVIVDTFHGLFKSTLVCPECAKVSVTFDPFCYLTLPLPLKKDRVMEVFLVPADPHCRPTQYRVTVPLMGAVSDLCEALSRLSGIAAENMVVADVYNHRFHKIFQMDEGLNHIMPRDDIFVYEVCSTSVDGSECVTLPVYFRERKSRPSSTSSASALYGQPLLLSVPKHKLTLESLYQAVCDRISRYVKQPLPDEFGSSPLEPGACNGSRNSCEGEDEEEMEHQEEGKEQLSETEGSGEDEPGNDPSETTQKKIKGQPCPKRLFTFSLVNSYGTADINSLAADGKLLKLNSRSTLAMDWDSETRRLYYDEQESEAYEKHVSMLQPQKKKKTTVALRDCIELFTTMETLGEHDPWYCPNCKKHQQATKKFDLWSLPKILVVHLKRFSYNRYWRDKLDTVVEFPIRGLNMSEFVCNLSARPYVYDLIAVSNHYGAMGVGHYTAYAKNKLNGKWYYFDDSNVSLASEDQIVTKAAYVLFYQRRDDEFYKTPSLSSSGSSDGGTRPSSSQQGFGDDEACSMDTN
In short: as §1

Measured: log2 ratio of Biotin-Ahx-Ub-VS probe labelling

USP34, sequence (Q70CQ2 whole entry, the tested form may be a part): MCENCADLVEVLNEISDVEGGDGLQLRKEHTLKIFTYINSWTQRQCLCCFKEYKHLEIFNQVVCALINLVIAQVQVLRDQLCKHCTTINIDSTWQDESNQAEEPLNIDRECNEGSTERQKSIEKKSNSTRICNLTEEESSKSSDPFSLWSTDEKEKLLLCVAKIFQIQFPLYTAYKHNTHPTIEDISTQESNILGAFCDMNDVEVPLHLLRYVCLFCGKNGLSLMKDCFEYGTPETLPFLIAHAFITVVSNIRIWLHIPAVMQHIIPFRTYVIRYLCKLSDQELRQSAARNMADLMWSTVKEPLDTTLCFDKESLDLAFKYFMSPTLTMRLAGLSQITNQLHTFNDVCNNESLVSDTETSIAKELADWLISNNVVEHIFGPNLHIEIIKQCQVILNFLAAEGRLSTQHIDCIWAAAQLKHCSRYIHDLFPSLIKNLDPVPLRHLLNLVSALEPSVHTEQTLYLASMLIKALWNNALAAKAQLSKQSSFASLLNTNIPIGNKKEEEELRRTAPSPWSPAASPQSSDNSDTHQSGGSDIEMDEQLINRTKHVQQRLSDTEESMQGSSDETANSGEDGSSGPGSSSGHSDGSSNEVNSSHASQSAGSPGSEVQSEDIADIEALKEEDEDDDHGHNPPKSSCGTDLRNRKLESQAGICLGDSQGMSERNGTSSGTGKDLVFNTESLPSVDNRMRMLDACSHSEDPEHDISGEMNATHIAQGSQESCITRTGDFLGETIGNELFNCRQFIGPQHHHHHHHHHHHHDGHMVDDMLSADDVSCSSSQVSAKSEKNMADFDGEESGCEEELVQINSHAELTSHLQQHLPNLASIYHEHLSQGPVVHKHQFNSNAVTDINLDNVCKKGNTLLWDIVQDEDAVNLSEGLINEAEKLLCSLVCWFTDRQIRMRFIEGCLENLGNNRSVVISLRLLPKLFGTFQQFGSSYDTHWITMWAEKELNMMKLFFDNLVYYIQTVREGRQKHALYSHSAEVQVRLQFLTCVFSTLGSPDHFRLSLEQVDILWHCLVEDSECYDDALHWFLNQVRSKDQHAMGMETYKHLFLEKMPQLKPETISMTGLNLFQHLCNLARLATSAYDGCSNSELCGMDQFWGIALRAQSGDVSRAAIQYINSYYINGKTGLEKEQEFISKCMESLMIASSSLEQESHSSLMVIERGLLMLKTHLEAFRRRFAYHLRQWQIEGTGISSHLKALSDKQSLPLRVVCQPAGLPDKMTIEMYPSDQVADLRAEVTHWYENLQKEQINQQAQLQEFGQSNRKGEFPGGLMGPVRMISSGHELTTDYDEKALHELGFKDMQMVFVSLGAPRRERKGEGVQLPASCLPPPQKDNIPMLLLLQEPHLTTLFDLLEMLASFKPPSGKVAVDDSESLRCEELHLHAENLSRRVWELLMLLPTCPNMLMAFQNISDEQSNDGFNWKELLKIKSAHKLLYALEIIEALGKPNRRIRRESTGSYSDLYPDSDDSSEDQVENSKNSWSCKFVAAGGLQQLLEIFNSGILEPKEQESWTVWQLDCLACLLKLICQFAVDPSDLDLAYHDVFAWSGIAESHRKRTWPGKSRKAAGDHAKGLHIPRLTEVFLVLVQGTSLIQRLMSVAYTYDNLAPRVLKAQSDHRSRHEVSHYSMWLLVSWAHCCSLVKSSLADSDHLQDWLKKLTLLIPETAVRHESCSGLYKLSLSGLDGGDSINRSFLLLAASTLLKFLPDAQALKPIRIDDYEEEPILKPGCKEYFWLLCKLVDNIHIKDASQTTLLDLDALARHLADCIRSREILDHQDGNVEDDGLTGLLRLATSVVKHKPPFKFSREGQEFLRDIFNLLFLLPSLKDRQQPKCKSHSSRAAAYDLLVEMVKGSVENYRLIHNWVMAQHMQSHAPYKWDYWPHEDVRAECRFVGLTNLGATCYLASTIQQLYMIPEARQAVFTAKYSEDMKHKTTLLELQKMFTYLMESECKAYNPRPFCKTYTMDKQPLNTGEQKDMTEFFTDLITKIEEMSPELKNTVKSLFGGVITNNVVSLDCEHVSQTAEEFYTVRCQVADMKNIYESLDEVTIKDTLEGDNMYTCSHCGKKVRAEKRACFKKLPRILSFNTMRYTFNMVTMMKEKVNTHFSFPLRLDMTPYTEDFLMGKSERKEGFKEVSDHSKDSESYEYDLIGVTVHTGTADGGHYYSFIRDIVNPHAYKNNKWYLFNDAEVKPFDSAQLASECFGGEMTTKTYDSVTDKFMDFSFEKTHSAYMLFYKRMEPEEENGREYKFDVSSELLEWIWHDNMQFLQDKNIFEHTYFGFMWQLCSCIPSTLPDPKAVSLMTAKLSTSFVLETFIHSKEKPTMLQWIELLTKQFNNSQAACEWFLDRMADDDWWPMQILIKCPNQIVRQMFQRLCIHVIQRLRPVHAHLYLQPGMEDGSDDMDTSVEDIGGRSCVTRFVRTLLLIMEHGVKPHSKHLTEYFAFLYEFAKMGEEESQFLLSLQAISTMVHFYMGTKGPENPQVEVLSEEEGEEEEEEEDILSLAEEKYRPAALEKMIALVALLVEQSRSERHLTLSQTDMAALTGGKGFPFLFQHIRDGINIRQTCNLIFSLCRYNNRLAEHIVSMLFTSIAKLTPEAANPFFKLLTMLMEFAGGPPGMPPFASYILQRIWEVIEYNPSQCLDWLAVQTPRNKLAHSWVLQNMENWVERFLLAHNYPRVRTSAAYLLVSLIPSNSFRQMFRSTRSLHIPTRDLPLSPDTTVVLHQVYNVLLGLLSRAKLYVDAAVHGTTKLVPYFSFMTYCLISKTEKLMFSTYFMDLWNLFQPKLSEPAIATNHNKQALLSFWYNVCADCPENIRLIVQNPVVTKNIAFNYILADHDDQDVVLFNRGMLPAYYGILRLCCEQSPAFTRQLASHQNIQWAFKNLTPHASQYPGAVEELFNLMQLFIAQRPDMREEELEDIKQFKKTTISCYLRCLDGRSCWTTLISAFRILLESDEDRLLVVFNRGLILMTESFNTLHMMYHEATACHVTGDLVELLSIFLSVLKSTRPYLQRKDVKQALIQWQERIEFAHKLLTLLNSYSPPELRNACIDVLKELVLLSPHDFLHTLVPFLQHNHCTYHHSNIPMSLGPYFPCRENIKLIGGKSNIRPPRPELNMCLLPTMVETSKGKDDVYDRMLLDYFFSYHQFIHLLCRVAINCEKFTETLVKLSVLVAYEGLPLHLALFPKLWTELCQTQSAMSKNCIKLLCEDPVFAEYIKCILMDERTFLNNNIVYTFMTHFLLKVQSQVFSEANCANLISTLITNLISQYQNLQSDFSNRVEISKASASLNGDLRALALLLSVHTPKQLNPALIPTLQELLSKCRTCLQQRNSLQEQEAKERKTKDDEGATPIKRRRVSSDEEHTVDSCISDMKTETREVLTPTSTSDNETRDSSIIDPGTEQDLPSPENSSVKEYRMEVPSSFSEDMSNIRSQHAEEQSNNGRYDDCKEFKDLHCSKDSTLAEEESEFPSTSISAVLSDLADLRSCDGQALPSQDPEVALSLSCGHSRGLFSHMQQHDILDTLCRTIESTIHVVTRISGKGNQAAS

CN(C(=O)CCl)c1nc2ccccc2s1
inactive: USP34 -0.279 | USP36 -0.0441 | USP38 -0.124 | USP39 0.31 | USP4 0.161
